About 83,000 compounds went through this panel and 20% of them were active in at least one assay; those are over-represented in the sample as a whole.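 The endpoint reported here, percent growth, reads 100 for growth as untreated, 0 for no net growth and -100 for all cells dead.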 Values without a mark were called inactive. Active and inactive are the calls of the source. How the source made its calls: active means growth percent below 10; inactive means the rest.

Test systems include DU-145 prostate; K-562 leukemia; MALME-3M melanoma; MDA-MB-231 breast; RXF 393 renal; SF-268 CNS; SF-295 CNS; SF-539 CNS; UACC-257 melanoma; M14 melanoma; HCT-15 colon; HT29 colon; SNB-75 CNS; SNB-19 CNS; U251 CNS; PC-3 prostate; SK-MEL-5 melanoma; UACC-62 melanoma; LOX IMVI melanoma; SK-MEL-28 melanoma.
Common to all, as to experiment: NCI-60 one-dose screen, 48 h (100 = growth as untreated, 0 = no growth, -100 = all killed)
Holding throughout (conditions): 10 µM unless noted

For the molecule `C=C(C)[C@@H]1CC[C@]2(C(=O)N3CCN(C)CC3)CC[C@]3(C)[C@H](CC[C@@H]4[C@@]5(C)CC[C@H](OC(=O)c6ccccc6C(=O)O)C(C)(C)[C@@H]5CC[C@]43C)[C@@H]12`, the growth with DU-145 prostate was 104%; in the experiment with K-562 leukemia it was 102%; in the experiment with MALME-3M melanoma, 97.4%; with MDA-MB-231 breast, 96.9%; with RXF 393 renal, 111%; in the experiment on SF-268 CNS it was 92.8%. Besides, the growth was 104% in the experiment on SF-295 CNS; 97.6% with SF-539 CNS; 107% in the experiment with UACC-257 melanoma; 99.3% with M14 melanoma; 103% with HCT-15 colon; 109% in the experiment on HT29 colon. Further, the growth with SNB-75 CNS is 85.1%; with SNB-19 CNS it was 95.4%; in the experiment on U251 CNS it was 105%; in the experiment on PC-3 prostate it was 91%; with SK-MEL-5 melanoma, 99.5%; in the experiment with UACC-62 melanoma, 101%. Moreover, the figures for the growth with LOX IMVI melanoma and in the experiment with SK-MEL-28 melanoma were 99.1% and 105%, respectively.
Regarding `N[C@H]1CCC[C@@H]1NCCCCN1C(=O)c2cccc3cc([N+](=O)[O-])cc(c23)C1=O`, the growth is 29.9% with DU-145 prostate; 25.2% with K-562 leukemia; 73% in the experiment with MALME-3M melanoma; 39.5% in the experiment with MDA-MB-231 breast; 44.1% with RXF 393 renal; 36.5% in the experiment on SF-268 CNS. Further, the growth in the experiment on SF-295 CNS was 66.6%; in the experiment with SF-539 CNS, 38.1%; with UACC-257 melanoma it was 72.7%; in the experiment with M14 melanoma, 76.8%; in the experiment with HCT-15 colon, 63.5%; with HT29 colon, 14.2%. The growth is 46.7% with SNB-75 CNS; 46.2% in the experiment with SNB-19 CNS; 42.1% in the experiment with U251 CNS; 40.7% in the experiment on PC-3 prostate; 70.2% in the experiment on SK-MEL-5 melanoma; 72.2% with UACC-62 melanoma. Moreover, the values for the growth in the experiment with LOX IMVI melanoma and in the experiment on SK-MEL-28 melanoma were 22.8% and 93.6%, respectively.
Consider `Cn1ccc(=O)nc1`, for which the growth in the experiment on DU-145 prostate is 8.53% (active); with K-562 leukemia it was 91.9%; in the experiment with MALME-3M melanoma, 111%; in the experiment with MDA-MB-231 breast it was 91.9%; in the experiment with RXF 393 renal it was 92.6%; in the experiment on SF-268 CNS, 86.1%. In addition, the growth with SF-295 CNS was 82.9%; in the experiment on SF-539 CNS it was 99.9%; in the experiment with UACC-257 melanoma, 88.3%; in the experiment on M14 melanoma, 102%; in the experiment on HCT-15 colon, 24.1%; with HT29 colon it was 20.6%. In addition, the growth in the experiment with SNB-75 CNS is 104%; with SNB-19 CNS it was 84.6%; in the experiment on U251 CNS it was 77.8%; in the experiment with PC-3 prostate, 69.6%; in the experiment with SK-MEL-5 melanoma, 99.3%; in the experiment with UACC-62 melanoma it was 74.8%. For the same molecule, the growth in the experiment on LOX IMVI melanoma was 76.8%; in the experiment on SK-MEL-28 melanoma it was 109%.
In the case of `COc1ccc(C(=O)N2c3ccccc3Sc3ccccc32)c(C(F)(F)F)c1`, the growth in the experiment on DU-145 prostate is 14.2%; with K-562 leukemia, -7.9% (active); with MALME-3M melanoma, 59.7%; in the experiment with MDA-MB-231 breast it was 23.9%; in the experiment on RXF 393 renal, 15.4%; with SF-268 CNS, 35.2%. Moreover, the growth is 5.14% (active) in the experiment with SF-295 CNS; -10.1% (active) in the experiment on SF-539 CNS; 61.5% in the experiment with UACC-257 melanoma; 2.2% (active) with M14 melanoma; 18% in the experiment on HCT-15 colon; 3.4% (active) in the experiment with HT29 colon. Besides, the growth was 29.3% with SNB-75 CNS; 30.8% in the experiment on SNB-19 CNS; 19% in the experiment on U251 CNS; 15.5% with PC-3 prostate; 5.29% (active) in the experiment on SK-MEL-5 melanoma; 31.6% in the experiment with UACC-62 melanoma. Also, the growth in the experiment on LOX IMVI melanoma is 16.7%; in the experiment on SK-MEL-28 melanoma, 52%.
Regarding `O=C1c2ccccc2C(=O)c2c1c(C(=O)NCc1ccccc1)c1ccccn21`, the growth in the experiment on DU-145 prostate was 104%; with K-562 leukemia, 84.5%; in the experiment with MALME-3M melanoma, 108%; in the experiment with MDA-MB-231 breast it was 96.8%; in the experiment on RXF 393 renal it was 104%; in the experiment on SF-268 CNS it was 104%. Moreover, the growth is 98.1% in the experiment on SF-295 CNS; 104% with SF-539 CNS; 90.2% with UACC-257 melanoma; 105% in the experiment on M14 melanoma; 114% in the experiment with HCT-15 colon; 80.6% in the experiment with HT29 colon. Further, the growth in the experiment with SNB-75 CNS is 94.9%; in the experiment on SNB-19 CNS, 93.9%; with U251 CNS, 93.6%; with PC-3 prostate, 95.4%; in the experiment with SK-MEL-5 melanoma, 99.6%; in the experiment on UACC-62 melanoma, 92.2%. Further, the growth in the experiment with LOX IMVI melanoma is 103%; with SK-MEL-28 melanoma, 113%.
As for `CN(CCC(=O)c1ccccc1)CCC(=O)c1ccccc1`, the growth in the experiment with DU-145 prostate was 104%; with K-562 leukemia, 61.7%; with MALME-3M melanoma, 105%; with MDA-MB-231 breast it was 97.3%; with RXF 393 renal, 97.9%; in the experiment on SF-268 CNS, 101%. Also, the growth in the experiment on SF-295 CNS was 108%; in the experiment with SF-539 CNS it was 88%; with UACC-257 melanoma, 98.6%; in the experiment on M14 melanoma it was 94.7%; with HCT-15 colon, 103%; with HT29 colon, 117%. The growth was 90.4% with SNB-75 CNS; 93.1% in the experiment with SNB-19 CNS; 98% in the experiment with U251 CNS; 95.5% in the experiment with PC-3 prostate; 96.4% with SK-MEL-5 melanoma; 77.9% with UACC-62 melanoma. Further, the growth in the experiment with LOX IMVI melanoma was 75.6%; with SK-MEL-28 melanoma, 103%.
As to `CN1CCN(C(=S)SCCCCOc2cc(=O)oc3ccccc23)CC1`, the growth was 90.6% in the experiment on DU-145 prostate; 64.3% in the experiment with K-562 leukemia; 93.3% in the experiment with MALME-3M melanoma; 89.1% in the experiment with MDA-MB-231 breast; 99.5% in the experiment on RXF 393 renal; 87.7% with SF-268 CNS. The growth is 77.7% with SF-295 CNS; 98.9% with SF-539 CNS; 85% in the experiment on UACC-257 melanoma; 103% in the experiment with M14 melanoma; 88.3% in the experiment on HCT-15 colon; 78.5% in the experiment on HT29 colon. Also, the growth is 93.8% with SNB-75 CNS; 94.7% in the experiment on SNB-19 CNS; 87% with U251 CNS; 72.7% with PC-3 prostate; 69.5% with SK-MEL-5 melanoma; 73.9% in the experiment on UACC-62 melanoma. The growth in the experiment on LOX IMVI melanoma is 93.9%; in the experiment on SK-MEL-28 melanoma, 109%.
Turning to `COc1cc(C2C(C(=O)OCc3ccccc3)=C(C)NC(C)=C2C(=O)OCc2ccccc2)cc(OC)c1OC`, the growth in the experiment on DU-145 prostate is 53.9%; in the experiment on K-562 leukemia it was 20.3%; with MALME-3M melanoma, 18%; with MDA-MB-231 breast, 31.9%; in the experiment with RXF 393 renal, -18.5% (active); with SF-268 CNS, 37.6%. In addition, the growth was 15.4% with SF-295 CNS; 41.3% in the experiment on SF-539 CNS; 19.5% in the experiment with UACC-257 melanoma; 21.9% with M14 melanoma; 23.4% with HCT-15 colon; 12.3% with HT29 colon. In addition, the growth is 46.2% with SNB-75 CNS; 42.5% in the experiment with SNB-19 CNS; 31.3% with U251 CNS; 9.87% (active) in the experiment on PC-3 prostate; 8.07% (active) in the experiment with SK-MEL-5 melanoma; 30.2% with UACC-62 melanoma. Besides, the growth is 29.9% with LOX IMVI melanoma and 41.1% in the experiment with SK-MEL-28 melanoma.

For the origin of these results see PubChem BioAssay (NCI).
